Measurements as given in PubChem BioAssay (NCATS).
Results filed as inconclusive are left out. Active and inactive are the calls of the source. The call rests on the fitted dose curve; in most records, active means well fitted curve in the direction sought with a large enough effect; inconclusive means small, poorly fitted or top-dose-only effect, or another doubt; inactive means no such curve, though single readings can be large; an effect the other way counts as inactive or inconclusive.

Columns and labels:
[1] = qHTS of pediatric cancer cell lines to identify multiple opportunities for drug repurposing: Primary screen for TC32 cells (AID 1347089); further: nearly all actives have a fitted effect of over 60% in size
In short: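 Luminescent ATP read-out (CellTiter-Glo) of metabolically active TC32 cells after 48 h exposure. Concentration-response curves came from 11-point (MIPE, 0.78 nM–46 µM) or 8-point (NPC, 0.59 nM–46 µM) primary titrations; follow-up used 11 points.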

[2] = qHTS of pediatric cancer cell lines to identify multiple opportunities for drug repurposing: Primary screen for A673 cells (AID 1347092); further: nearly all actives have a fitted effect of over 45% in size
In short: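 Cell viability of A673 measured by CellTiter-Glo ATP luminescence after 48 hours compound exposure. Dilution series spanned 0.78 nM to 46 µM (MIPE, 11-point) or 0.59 nM to 46 µM (NPC, 8-point); bortezomib 2.3 uM positive control.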

[3] = qHTS of pediatric cancer cell lines to identify multiple opportunities for drug repurposing: Primary screen for SK-N-MC cells (AID 1347093)
In short: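 Metabolically active cells were quantified by ATP-dependent luminescence (CellTiter-Glo, 15 min at room temperature) following 48 h treatment. Cells had been plated at 500-1,000 per well and settled for 5 h beforehand.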

[4] = qHTS of pediatric cancer cell lines to identify multiple opportunities for drug repurposing: Primary screen for BT-37 cells (AID 1347094)
In short: (§1)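 ATP-based luminescence (CellTiter-Glo) quantifies viability after a 48-hour exposure. Compounds are dosed across 8 or 11 final concentrations; DMSO and 2.3 µM bortezomib serve as controls.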

[5] = qHTS of pediatric cancer cell lines to identify multiple opportunities for drug repurposing: Primary screen for NB-EBc1 cells (AID 1347095)
In short: as §1

[6] = qHTS of pediatric cancer cell lines to identify multiple opportunities for drug repurposing: Primary screen for U-2 OS cells (AID 1347096); further: nearly all actives have a fitted effect of over 50% in size
In short: (§2)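 Cells (500-1,000/well) rested 5 h, then received compounds for 48 h; metabolically active cells were measured by CellTiter-Glo luminescence. Final concentrations spanned up to 46 µM (MIPE, 11-point) or 0.59 nM-46 µM (NPC, 8-point) in primary screens, 11-point in follow-ups.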

[7] = qHTS of pediatric cancer cell lines to identify multiple opportunities for drug repurposing: Primary screen for Saos-2 cells (AID 1347097); further: nearly all actives have a fitted effect of over 40% in size
In short: as §1

[8] = qHTS of pediatric cancer cell lines to identify multiple opportunities for drug repurposing: Primary screen for SK-N-SH cells (AID 1347098); further: nearly all actives have a fitted effect of over 65% in size
In short: as §2

[9] = qHTS of pediatric cancer cell lines to identify multiple opportunities for drug repurposing: Primary screen for NB1643 cells (AID 1347099); further: nearly all actives have a fitted effect of over 50% in size
In short: as §1

[10] = qHTS of pediatric cancer cell lines to identify multiple opportunities for drug repurposing: Primary screen for LAN-5 cells (AID 1347100)
In short: as §2

[11] = qHTS of pediatric cancer cell lines to identify multiple opportunities for drug repurposing: Primary screen for Rh18 cells (AID 1347102); further: nearly all actives have a fitted effect of over 65% in size
In short: as §2

[12] = qHTS of pediatric cancer cell lines to identify multiple opportunities for drug repurposing: Primary screen for RD cells (AID 1347104); further: nearly all actives have a fitted effect of over 55% in size
In short: as §1

[13] = qHTS of pediatric cancer cell lines to identify multiple opportunities for drug repurposing: Primary screen for MG 63 (6-TG R) cells (AID 1347105); further: nearly all actives have a fitted effect of over 50% in size
In short: as §1

[14] = qHTS of pediatric cancer cell lines to identify multiple opportunities for drug repurposing: Primary screen for control Hh wild type fibroblast cells (AID 1347106); further: nearly all actives have a fitted effect of over 55% in size
In short: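 Cells (500-1,000/well) in growth media were settled 5 h at 37 degrees C, then given compounds for 48 h. Viability was read as CellTiter-Glo luminescence. Primary runs used MIPE at 11 points (0.78 nM-46 µM) and NPC at 8 points (0.59 nM-46 µM); follow-ups used 11 points.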

[15] = qHTS of pediatric cancer cell lines to identify multiple opportunities for drug repurposing: Primary screen for BT-12 cells (AID 1347101); further: nearly all actives have a fitted effect of over 25% in size
In short: as §2

[16] = qHTS of pediatric cancer cell lines to identify multiple opportunities for drug repurposing: Primary screen for DAOY cells (AID 1347090); further: nearly all actives have a fitted effect of over 55% in size
In short: (§3)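 Cell viability, CellTiter-Glo luminescence; 500-1,000 cells/well, 8- or 11-point titration, 48 h compound exposure at 37 degrees C, 5% CO2. Controls: DMSO neutral, bortezomib 2.3 µM final as positive.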

[17] = qHTS of pediatric cancer cell lines to identify multiple opportunities for drug repurposing: Primary screen for SJ-GBM2 cells (AID 1347091)
In short: as §3

[18] = qHTS of pediatric cancer cell lines to identify multiple opportunities for drug repurposing: Primary screen for OHS-50 cells (AID 1347103); further: nearly all actives have a fitted effect of over 40% in size
In short: as §2

Measured: Potency
Potency means the concentration at half of the fitted maximal effect.

COc1cc(Nc2ncc(F)c(Nc3ccc4c(n3)N(COP(=O)(O)O)C(=O)C(C)(C)O4)n2)cc(OC)c1OC
inactive: [1] | [4] | [14]
active: [2] 2.96 µM | [3] 1.32 µM | [5] 0.935 µM | [6] 4.69 µM | [7] 1.18 µM | [8] 4.29 µM | [9] 0.187 µM | [10] 1.87 µM | [11] 1.87 µM | [12] 3.32 µM | [13] 0.935 µM

Cc1cc(Nc2nc(N[C@@H](C)c3ccc(F)cc3)c(C#N)cc2F)n[nH]1
inactive: [6] | [15]
active: [1] 2.62 µM | [2] 1.18 µM | [5] 0.662 µM | [7] 2.35 µM | [8] 3.41 µM | [9] 0.935 µM | [10] 0.418 µM | [11] 5.9 µM | [13] 3.72 µM

CS(=O)(=O)N1CCN(Cc2cc3nc(-c4cccc5[nH]ncc45)nc(N4CCOCC4)c3s2)CC1
active: [1] 0.829 µM | [2] 4.69 µM | [3] 0.0418 µM | [4] 6.85 µM | [5] 0.833 µM | [7] 0.0526 µM | [9] 0.833 µM | [11] 1.32 µM | [12] 1.05 µM | [13] 0.0935 µM
inactive: [14]

Cc1nc2ccc(CN(C)c3ccc(C(=O)N[C@@H](CCC(=O)O)C(=O)O)s3)cc2c(=O)[nH]1
active: [1] 0.131 µM | [2] 0.059 µM | [3] 0.0105 µM | [5] 0.0422 µM
inactive: [6] | [9] | [11] | [12] | [14]

COC(=O)[C@]12CCC(C)(C)C[C@@H]1[C@@H]1C(=O)C=C3[C@@]4(C)C=C(C#N)C(=O)C(C)(C)[C@@H]4CC[C@@]3(C)[C@]1(C)CC2
active: [16] 0.59 µM | [17] 0.235 µM | [2] 0.372 µM | [3] 0.372 µM | [4] 0.685 µM | [5] 0.264 µM | [6] 0.935 µM | [8] 1.92 µM | [9] 0.662 µM | [10] 0.833 µM | [15] 0.968 µM | [11] 0.935 µM | [18] 0.685 µM | [12] 0.526 µM | [13] 0.743 µM | [14] 5.9 µM

Nc1nccc(Oc2ccc(NC(=O)c3c[nH]cc(-c4ccc(F)cc4)c3=O)cc2F)c1Cl
active: [16] 14.8 µM | [17] 0.132 µM | [2] 5.9 µM | [3] 2.35 µM | [4] 2.17 µM | [5] 1.05 µM | [8] 6.81 µM | [9] 14.8 µM | [10] 1.18 µM | [15] 13.7 µM | [11] 18.7 µM | [18] 7.69 µM | [12] 26.4 µM | [13] 18.7 µM
inactive: [6] | [14]

COc1cc2c(Nc3ccc(NC(=O)c4ccccc4)cc3)ncnc2cc1OCCCN1CCOCC1
active: [1] 3.7 µM | [17] 5.26 µM | [4] 30.6 µM | [5] 18.7 µM | [9] 26.4 µM | [10] 0.743 µM | [18] 27.3 µM | [12] 33.2 µM

Nc1cccc(-c2cc3c(Oc4cccc(O)c4)ncnc3[nH]2)c1
inactive: [6] | [14]
active: [16] 7.43 µM | [17] 20.9 µM | [2] 14.8 µM | [3] 1.05 µM | [5] 3.72 µM | [7] 1.87 µM | [8] 3.04 µM | [9] 20.9 µM | [10] 11.8 µM | [11] 11.8 µM

CCN1CCN(CC(=O)Nc2ccc(-c3cccc4c(=O)cc(N5CCOCC5)oc34)c3sc4ccccc4c23)CC1
inactive: [14]
active: [17] 0.743 µM | [2] 2.35 µM | [3] 0.59 µM | [4] 4.85 µM | [5] 1.18 µM | [7] 2.96 µM | [8] 6.07 µM | [10] 0.833 µM | [11] 1.18 µM | [18] 0.172 µM | [12] 0.743 µM

COc1cc(C(=O)N2CCC(N3CCN(C)CC3)CC2)ccc1Nc1ncc2c(n1)N(C)c1ccccc1C(=O)N2C
inactive: [6]
active: [2] 11.8 µM | [3] 10.5 µM | [4] 15.3 µM | [5] 16.6 µM | [7] 10.5 µM | [8] 21.5 µM | [9] 9.35 µM | [10] 5.26 µM | [11] 11.8 µM | [18] 7.69 µM | [12] 14.8 µM | [13] 9.35 µM

NCC(=O)Nc1ccc(-n2nc(C(F)(F)F)cc2-c2ccc3c(ccc4ccccc43)c2)cc1
active: [16] 23.5 µM | [4] 24.3 µM | [5] 0.833 µM | [7] 26.4 µM | [9] 18.7 µM | [10] 23.5 µM | [15] 24.3 µM | [11] 26.4 µM | [18] 30.6 µM | [12] 16.6 µM
inactive: [14]

Cc1cc(CN2CCN(c3c(Br)cnc4nc(-c5ccc(N6CCN(C)CC6)cc5)[nH]c34)CC2)no1
inactive: [6] | [14]
active: [17] 5.9 µM | [2] 23.5 µM | [5] 2.35 µM | [8] 21.5 µM | [9] 16.6 µM | [10] 0.418 µM | [11] 20.9 µM | [12] 26.4 µM | [13] 18.7 µM
